These results are taken from publication PMC9911399, “Two distinct binding modes provide the RNA-binding protein RbFox with extraordinary sequence specificity”.

T1: RBFOX1 RRM (Homo sapiens, UniProt Q9NWB1 109-208)
T1 sequence: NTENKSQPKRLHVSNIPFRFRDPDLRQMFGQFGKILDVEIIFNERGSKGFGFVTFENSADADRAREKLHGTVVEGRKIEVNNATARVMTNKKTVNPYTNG

B1: CUCGUCC (DNA:RNA)
RNA: GGGAGACCGGAAUUCAGAUUGUCCCUCGUCCUUAAAUCCCGUCGUAGCCACCA
DNA 1: CAATCTGAATTCCGGTCTCCC
DNA 2: TGGTGGCTACGACGGGATT
B2: CCAUCUC (DNA:RNA)
RNA: B1 RNA with U26C, C27A, G28U, U29C, C30U
DNA 1: CAATCTGAATTCCGGTCTCCC
DNA 2: TGGTGGCTACGACGGGATT
B3: GCAUCCG (DNA:RNA)
RNA: B1 RNA with C25G, U26C, C27A, G28U, U29C, C31G
DNA 1: CAATCTGAATTCCGGTCTCCC
DNA 2: TGGTGGCTACGACGGGATT
B4: GCAUUAA (DNA:RNA)
RNA: B1 RNA with C25G, U26C, C27A, G28U, C30A, C31A
DNA 1: CAATCTGAATTCCGGTCTCCC
DNA 2: TGGTGGCTACGACGGGATT
B5: GUCCGCA (DNA:RNA)
RNA: B1 RNA with C25G, G28C, U29G, C31A
DNA 1: CAATCTGAATTCCGGTCTCCC
DNA 2: TGGTGGCTACGACGGGATT
B6: CGCAUCG (DNA:RNA)
RNA: B1 RNA with U26G, G28A, C31G
DNA 1: CAATCTGAATTCCGGTCTCCC
DNA 2: TGGTGGCTACGACGGGATT
B7: GCAUCAG (DNA:RNA)
RNA: GGGAGACCGGAAUUCAGAUUGUCCGCAUCAGUUAAAUCCCGUCGUAGCCACCA
DNA 1: CAATCTGAATTCCGGTCTCCC
DNA 2: TGGTGGCTACGACGGGATT
B8: GCAUGCA (DNA:RNA)
RNA: B7 RNA with C29G, A30C, G31A
DNA 1: CAATCTGAATTCCGGTCTCCC
DNA 2: TGGTGGCTACGACGGGATT
B9: UCCGAUU (DNA:RNA)
RNA: B1 RNA with C25U, U26C, U29A, C30U, C31U
DNA 1: CAATCTGAATTCCGGTCTCCC
DNA 2: TGGTGGCTACGACGGGATT
B10: CAACCGU (DNA:RNA)
RNA: B7 RNA with G25C, C26A, U28C, A30G, G31U
DNA 1: CAATCTGAATTCCGGTCTCCC
DNA 2: TGGTGGCTACGACGGGATT
B11: UACAUGG (DNA:RNA)
RNA: B1 RNA with C25U, U26A, G28A, C30G, C31G
DNA 1: CAATCTGAATTCCGGTCTCCC
DNA 2: TGGTGGCTACGACGGGATT
B12: UUGCUAC (DNA:RNA)
RNA: B1 RNA with C25U, C27G, G28C, C30A
DNA 1: CAATCTGAATTCCGGTCTCCC
DNA 2: TGGTGGCTACGACGGGATT
B13: GAUACGC (DNA:RNA)
RNA: B7 RNA with C26A, A27U, U28A, A30G, G31C
DNA 1: CAATCTGAATTCCGGTCTCCC
DNA 2: TGGTGGCTACGACGGGATT
B14: GGGUUUA (DNA:RNA)
RNA: B7 RNA with C26G, A27G, C29U, A30U, G31A
DNA 1: CAATCTGAATTCCGGTCTCCC
DNA 2: TGGTGGCTACGACGGGATT
B15: GGGGUUA (DNA:RNA)
RNA: B1 RNA with C25G, U26G, C27G, C30U, C31A
DNA 1: CAATCTGAATTCCGGTCTCCC
DNA 2: TGGTGGCTACGACGGGATT
B16: GGGGGGG (DNA:RNA)
RNA: B7 RNA with C26G, A27G, U28G, C29G, A30G
DNA 1: CAATCTGAATTCCGGTCTCCC
DNA 2: TGGTGGCTACGACGGGATT
B17: CGGGGGG (DNA:RNA)
RNA: B1 RNA with U26G, C27G, U29G, C30G, C31G
DNA 1: CAATCTGAATTCCGGTCTCCC
DNA 2: TGGTGGCTACGACGGGATT
B18: GUCGGGG (DNA:RNA)
RNA: B1 RNA with C25G, U29G, C30G, C31G
DNA 1: CAATCTGAATTCCGGTCTCCC
DNA 2: TGGTGGCTACGACGGGATT
B19: CGGGUUA (DNA:RNA)
RNA: B1 RNA with U26G, C27G, C30U, C31A
DNA 1: CAATCTGAATTCCGGTCTCCC
DNA 2: TGGTGGCTACGACGGGATT
B20: CACCGGG (DNA:RNA)
RNA: B1 RNA with U26A, G28C, U29G, C30G, C31G
DNA 1: CAATCTGAATTCCGGTCTCCC
DNA 2: TGGTGGCTACGACGGGATT
B21: CGGGUUG (DNA:RNA)
RNA: B1 RNA with U26G, C27G, C30U, C31G
DNA 1: CAATCTGAATTCCGGTCTCCC
DNA 2: TGGTGGCTACGACGGGATT
B22: GGGGUUG (DNA:RNA)
RNA: B1 RNA with C25G, U26G, C27G, C30U, C31G
DNA 1: CAATCTGAATTCCGGTCTCCC
DNA 2: TGGTGGCTACGACGGGATT
B23: GUGGCCC (DNA:RNA)
RNA: B1 RNA with C25G, C27G, U29C
DNA 1: CAATCTGAATTCCGGTCTCCC
DNA 2: TGGTGGCTACGACGGGATT
B24: ACGGGUG (DNA:RNA)
RNA: B7 RNA with G25A, A27G, U28G, C29G, A30U
DNA 1: CAATCTGAATTCCGGTCTCCC
DNA 2: TGGTGGCTACGACGGGATT
B25: GGGGGUG (DNA:RNA)
RNA: B7 RNA with C26G, A27G, U28G, C29G, A30U
DNA 1: CAATCTGAATTCCGGTCTCCC
DNA 2: TGGTGGCTACGACGGGATT
B26: GGGUGGU (DNA:RNA)
RNA: B7 RNA with C26G, A27G, C29G, A30G, G31U
DNA 1: CAATCTGAATTCCGGTCTCCC
DNA 2: TGGTGGCTACGACGGGATT
B27: GGGUGUG (DNA:RNA)
RNA: B7 RNA with C26G, A27G, C29G, A30U
DNA 1: CAATCTGAATTCCGGTCTCCC
DNA 2: TGGTGGCTACGACGGGATT
B28: CGGGGUG (DNA:RNA)
RNA: B1 RNA with U26G, C27G, U29G, C30U, C31G
DNA 1: CAATCTGAATTCCGGTCTCCC
DNA 2: TGGTGGCTACGACGGGATT
B29: GGGGUGG (DNA:RNA)
RNA: B1 RNA with C25G, U26G, C27G, C30G, C31G
DNA 1: CAATCTGAATTCCGGTCTCCC
DNA 2: TGGTGGCTACGACGGGATT
B30: GGGUGUC (DNA:RNA)
RNA: B7 RNA with C26G, A27G, C29G, A30U, G31C
DNA 1: CAATCTGAATTCCGGTCTCCC
DNA 2: TGGTGGCTACGACGGGATT
B31: CGGGUGG (DNA:RNA)
RNA: B1 RNA with U26G, C27G, C30G, C31G
DNA 1: CAATCTGAATTCCGGTCTCCC
DNA 2: TGGTGGCTACGACGGGATT
B32: CCGGGUG (DNA:RNA)
RNA: B1 RNA with U26C, C27G, U29G, C30U, C31G
DNA 1: CAATCTGAATTCCGGTCTCCC
DNA 2: TGGTGGCTACGACGGGATT

Changes are numbered by the printed parent chain; changes in the protein carry UniProt numbers. The full ranking holds about 16,000 sequences; the median of “ka relative to ugcaugu” is about 0.0091, and the highest 2% start at about 0.032. The sample holds the highest values, similar sequences and a random draw of the others, so the mix is not that of the screen.

The target of the experiment is T1, RBFOX1 RRM. In words: EMSA; HiTS-Eq, 1 nM pool, 10 min; buffer printed only for the single-RNA assays: 10 mM Tris pH 7.5, 150 mM NaCl, 3.4 mM EDTA, 0.001% NP-40, 30 C. The settings on record: tags: His6 N-terminal (pET28a); label: 5' 32P. Put shortly:
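Purified RbFox RRM, wild type or mutant, was incubated for 10 min in 50 µL with 1 nM of a 5′-radiolabelled RNA pool carrying 7 randomized nucleotides, whose flanks were annealed to DNA oligonucleotides, over a series of increasing protein concentrations. Unbound RNA was resolved on 8% native PAGE, cut out, reverse-transcribed, barcoded by PCR and sequenced on an Illumina HiSeq 2500. Relative association constants were derived from changes in read counts for each RNA species versus the control reaction and normalised to the cognate motif.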
A general note: In EMSA bound probe runs differently from free probe, usually more slowly.
In the case of B1, the binding signal was 0.00629 KA relative to UGCAUGU. Consider B2, for which the binding signal is 0.00486 KA relative to UGCAUGU. The same measure for B3: 0.0325 KA relative to UGCAUGU; for B4: 0.00489 KA relative to UGCAUGU.

On to B5, for which the binding signal was 0.0155 KA relative to UGCAUGU. On to B6, for which the binding signal was 0.017 KA relative to UGCAUGU.

As to B7, the binding signal was 0.0121 KA relative to UGCAUGU. As to B8, the binding signal is 0.751 KA relative to UGCAUGU.

In the case of B9, the binding signal is 0.00941 KA relative to UGCAUGU. In the case of B10, the binding signal is 0.00135 KA relative to UGCAUGU.

With B11, the binding signal is 0.0106 KA relative to UGCAUGU. B12: the binding signal is 0.015 KA relative to UGCAUGU. Regarding B13, the binding signal is 0.012 KA relative to UGCAUGU. Then B14, with 0.0165 KA relative to UGCAUGU.

For the molecule B15, the binding signal is 0.0364 KA relative to UGCAUGU. Then B16, with 0.0247 KA relative to UGCAUGU; and B17, with 0.0136 KA relative to UGCAUGU; and B18, with 0.0181 KA relative to UGCAUGU.

As for B19, the binding signal was 0.0205 KA relative to UGCAUGU. The same measure for B20: 0.00514 KA relative to UGCAUGU. On to B21, for which the binding signal was 0.0491 KA relative to UGCAUGU. On to B22, for which the binding signal was 0.0899 KA relative to UGCAUGU.

For B23, the binding signal was 0.0179 KA relative to UGCAUGU. As to B24, the binding signal is 0.0185 KA relative to UGCAUGU. As for B25, the binding signal was 0.0397 KA relative to UGCAUGU.

With B26, the binding signal was 0.0199 KA relative to UGCAUGU. The same measure for B27: 0.0275 KA relative to UGCAUGU; for B28: 0.0399 KA relative to UGCAUGU; for B29: 0.0333 KA relative to UGCAUGU. The same measure for B30: 0.0216 KA relative to UGCAUGU. The same measure for B31: 0.0171 KA relative to UGCAUGU; for B32: 0.0271 KA relative to UGCAUGU.
